# Laboratory results reported in PubChem BioAssay (NCATS).
# Values joined by “and” are separate entries in the source; they are usually repeats but may differ in a detail not shown here. Equal entries are not always repeated. Records with an inconclusive call do not appear. A structure can be active in one record and inactive in another. Active and inactive are the calls of the source. Unless noted, the call rests on the fitted dose curve; in most records, active means well fitted curve in the direction sought with a large enough effect; inconclusive means small, poorly fitted or top-dose-only effect, or another doubt; inactive means no such curve, though single readings can be large; an effect the other way counts as inactive or inconclusive.
# Legend:
# [1] = target: Lysosomal acid glucosylceramidase (Homo sapiens) (UniProt P04062); experiment: Glucocerebrosidase-p2 (AID 348; in the data active means potency below about 10 µM; further: potency means the concentration at half of the fitted maximal effect); conditions: purified GBA, blue fluorogenic substrate, 40 min
# Summary of the method: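 Normal human glucocerebrosidase (0.2 nM) with blue fluorogenic substrate (80 uM final) in citrate/phosphate pH 5.9 with 10mM sodium taurocholate, 0.01% tween-20; 40 min RT, NaOH/glycine stop; fluorescence Ex 365/Em 440; AC50 from a titration from 0.6 nM upwards.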
# [2] = AP1 Signaling Pathway (AID 357; active means well fitted curve in either direction with a large enough effect, not every such curve was filed as active;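 further: ME-180 reporter cells stimulated with EGF at its EC50 level; on the % scale 0 is the no-effect control and ±100 the full control effect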); conditions: ME-180 AP-1-bla reporter, EGF-induced, beta-lactamase ratio, 5 h; series mostly up to 17.2 µM
# Summary of the method: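 Modulation of EGF-driven AP-1 transcription was assessed with a beta-lactamase reporter in ME-180 cells. Compound and EC50 EGF were co-incubated 5 hours at 37 °C before 2.5-hour CCF4 loading at room temperature and dual-emission reading.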
# [3] = target: Cytochrome P450 1A2 (Homo sapiens) (UniProt P05177); experiment: p450-cyp1a2 (AID 410; calls by dose curve;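 further: -100% = full effect of reference inhibitor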); conditions: recombinant CYP1A2, luciferin-ME demethylation, luminescence; series mostly up to 25.6 µM
# Summary of the method: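 20nM CYP1A2, 100uM Luciferin-ME (=Km), 100mM KPO4; cpd 10 min RT; +NADPH regen, 60 min RT; stop/detect 20 min; luminescence. Normalized to furafylline 57 uM = full inhibition.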
# [4] = NFAT Signaling Pathway (AID 444; active means well fitted curve in either direction with a large enough effect, not every such curve was filed as active;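 further: carbachol stimulus at about its EC50 of 1 µM final; on the % scale 0 is the no-effect control and ±100 the full control effect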); conditions: Jurkat NFAT-bla M1, carbachol, beta-lactamase ratio, 5 h; at 7.69 µM (top of the series)
# Summary of the method: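 Read-out: CCF4 FRET ratio (460 nm/530 nm) after 1 h RT dye loading, used for %activity and AC50 from titration series. Cells: Jurkat NFAT-β-lactamase/M1 line, treated with compound plus 1 uM carbachol for 5 h, 37 °C.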
# [5] = Stat Signaling Pathway (AID 446; active means well fitted curve in either direction with a large enough effect, not every such curve was filed as active;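 further: ME-180 cervical cancer cells given 40 pM IL-6 alongside compound; SIE-controlled beta-lactamase reporter measured as 460/530 nm FRET emission ratio; on the % scale 0 is the no-effect control and ±100 the full control effect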); conditions: ME-180 (cervical carcinoma) SIE beta-lactamase reporter, IL-6 stimulated, 5 h; series mostly up to 17.2 µM
# Summary of the method: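 Overnight-plated ME-180 cells bearing a STAT Inducible Element beta-lactamase reporter; 5 h co-exposure to compound and 40 pM IL-6; values normalized to 300 pM IL-6 and 125 nM JAK inhibitor controls.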
# [6] = target: Glucocorticoid receptor (Homo sapiens) (UniProt P04150); experiment: GR-EFC Redistribution (AID 451; calls by dose curve; further: potency means the concentration at half of the fitted maximal effect); conditions: CHO-K1 GR-EFC translocation, beta-gal luminescence, 2 h
# Summary of the method: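 Translocation of GR-ED fusion to nuclear EA restores b-gal, read by luminescence after 1 h room-temperature detection. Engineered CHO-K1 biosensor cells, 1,000/well, exposed 2 h at 37 C to titrations up to 46 uM final.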
# [7] = target: 3',5'-cyclic-AMP phosphodiesterase 4B (Homo sapiens) (UniProt Q07343); experiment: qHTS Assay for Inhibitors of PDE-IV (AID 607; active means well fitted activation curve with a large enough effect in the main read-out, with a control signal flat, not every such curve was filed as active; further: % of control where 0% means no effect); conditions: HEK293 ACTOne CNG channel cells, membrane potential fluorescence; series mostly up to 22.9 µM
# Summary of the method: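 Live HEK293 cells with a modified cyclic nucleotide-gated (CNG) channel report intracellular cAMP via membrane-potential dye fluorescence (ex 535/em 590 nm). Endogenous PDE-IV was targeted. Compounds were tested at up to 22.9 uM final; RO 20-1724 100 uM served as control.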
# [8] = qHTS Assay for Lipid Storage Modulators (AID 1519; calls by dose curve); conditions: Drosophila S3 cells, BODIPY lipid droplet/cell ratio, laser cytometry, cells loaded with oleic acid
# Summary of the method: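 Cells seeded at 5,000 per well were treated with compounds over a concentration series and loaded with oleic acid (400 uM, as added). Lipid droplet fluorescence (488 nm excitation, 500-530 nm channel) was read by laser-scanning cytometry and normalized to 20 uM Triacsin C.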
# [9] = target: Mitogen-activated protein kinase 10 (Mus musculus) (UniProt Q61831); experiment: JNK3 AlphaScreen Assay (AID 530; active means well fitted curve in either direction with a large enough effect, not every such curve was filed as active;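 further: kinase came from lysate of stimulated human HepG2 cells; signal reports phosphorylation of biotinylated GST-cJun 1-79 at Ser73 with 10 µM ATP; on the % scale 0 is the no-effect control and ±100 the full control effect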); conditions: JNK3 lysate, c-Jun phosphorylation; series mostly up to 57.1 µM
# Summary of the method: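 Kinase buffer: 20 mM Tris-HCl pH 7.6, 10 mM MgCl2, 1 mM DTT, 0.1 mM Na3VO4, 0.01% Tween-20; ATP 10 uM. Substrate biotin-GST-cJun(1-79), enzyme from activated HepG2 lysates. Detection by Ser73 phospho-antibody AlphaScreen.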
# [10] = target: Cytochrome P450 3A4 (Homo sapiens) (UniProt P08684); experiment: qHTS Assay for Activators of Cytochrome P450 3A4 (AID 885); conditions: recombinant CYP3A4, Luciferin-PPXE luminescence, 60 min; series mostly up to 57.1 µM; further: nearly all actives have a fitted effect of over 65% in size
# Summary of the method: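 Using 20nM recombinant human CYP3A4 in potassium phosphate (200mM), substrate Luciferin-PPXE at 25uM, luminescent luciferin detection followed a 60-min RT NADPH reaction; data scaled to 57 uM ketoconazole.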
# [11] = target: Ubiquitin carboxyl-terminal hydrolase 1 (Homo sapiens) (UniProt O94782); experiment: Inhibitors of USP1/UAF1: Pilot qHTS (AID 504865); conditions: purified USP1/UAF1, Ub-rhodamine cleavage fluorescence; series mostly up to 114 µM;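 further: rhodamine fluorescence freed from ubiquitin-rhodamine substrate followed over time; top concentration of the series differs between compounds; on the % scale 0 is the no-effect control and ±100 the full control effect; nearly all actives have a fitted effect of over 35% in size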
# Summary of the method: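 USP1/UAF1 complex at 1 nM preincubated 15 min at room temperature with compound, then Ub-Rho substrate added at 150 nM final. Fluorescence (480/540 nm) read kinetically in 50 mM HEPES pH 7.8, 0.5 mM EDTA, 1 mM TCEP, 0.1 mg/ml BSA, 0.01% Tween-20.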
# [12] = target: Cytochrome P450 3A4 (Homo sapiens) (UniProt P08684); experiment: qHTS Assay for Inhibitors and Substrates of Cytochrome P450 3A4 (AID 884); conditions: recombinant CYP3A4, Luciferin-PPXE luminescence; series mostly up to 57.1 µM; further: nearly all actives have a fitted effect of over 50% in size; further: potency means the concentration at half of the fitted maximal effect
# Summary of the method: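 Luminescent readout of luciferin produced by CYP3A4 (20 nM) dealkylation of Luciferin-PPXE, 25 uM (its KM). NADPH-driven reaction ran 60 min at RT after 10 min compound preincubation; data scaled to 57 uM ketoconazole as 100% inhibition.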
# [13] = target: Glucocorticoid receptor (Homo sapiens) (UniProt P04150); experiment: GR-GFP Redistribution (AID 450;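 active means compounds whose dose series gives a full or clear partial fitted curve of increased nuclear translocation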; further: potency means the concentration at half of the fitted maximal effect); conditions: U2OS GR-GFP nuclear translocation, laser cytometry, 2 h
# [14] = target: ATP-dependent 6-phosphofructokinase (Trypanosoma brucei brucei) (UniProt O15648); experiment: qHTS Assay to Find Inhibitors of T. brucei phosphofructokinase: hit validation (AID 492961); conditions: T. brucei PFK, ADP-Glo luminescence; series mostly up to 51.4 µM
# Summary of the method: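 ADP-Glo luminescence read-out of ADP formed by 1.25 nM PFK from 0.1 mM ATP and 0.5 mM F6P (TEA pH 8.0, 45 min, RT). Compounds titrated; activity normalized to no-enzyme and full-enzyme controls.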
# [15] = target: Luciferin 4-monooxygenase (Photinus pyralis) (UniProt P08659); experiment: Biochemical firefly luciferase enzyme assay for NPC (AID 624030);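 further: purified P. pyralis luciferase at 10 nM with luciferin and ATP substrate; 0% = DMSO and -100% = full luciferase inhibition by PTC124 control; nearly all actives have a fitted effect of over 70% in size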; conditions: purified P. pyralis luciferase, luminescence, 5 min; series mostly up to 58.6 µM
# Summary of the method: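 Direct inhibition of firefly luciferase enzyme (10 nM final, 50 mM Tris Acetate) assessed by luminescence within 5 minutes. Percent activity scaled between DMSO and PTC124 positive control, with concentration-effect curves classified by fit quality and response.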
# [16] = qHTS profiling for inhibitors of Plasmodium falciparum proliferation (AID 504749);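 further: 0% = DMSO vehicle and full inhibition = artemisinin control; nearly all actives have a fitted effect of over 60% in size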; conditions: P. falciparum in erythrocytes, SYBR Green DNA, 72 h
# Summary of the method: (§1)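 In a 72 h erythrocytic culture (37 C, humidified, 5% CO2) at 2.5% hematocrit and 0.3% starting parasitemia, compounds were tested; SYBR Green I in detergent lysis buffer stained parasite DNA overnight.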
# [17] = system: C2A; experiment: as above; conditions: P. falciparum in erythrocytes, SYBR Green DNA, 72 h; series mostly up to 28.7 µM
# Summary of the method: as §1
# [18] = system: CP185; experiment: as above; conditions: P. falciparum in erythrocytes, SYBR Green DNA, 72 h; series mostly up to 28.7 µM
# Summary of the method: as §1
# [19] = system: FAB9; experiment: as above; conditions: P. falciparum in erythrocytes, SYBR Green DNA, 72 h; series mostly up to 28.7 µM
# Summary of the method: as §1
# [20] = measured here: cell count channel max response
# [21] = measured here: lipid channel max response
# Sequence of 3',5'-cyclic-AMP phosphodiesterase 4B (Homo sapiens) (Q07343 whole entry, looked up): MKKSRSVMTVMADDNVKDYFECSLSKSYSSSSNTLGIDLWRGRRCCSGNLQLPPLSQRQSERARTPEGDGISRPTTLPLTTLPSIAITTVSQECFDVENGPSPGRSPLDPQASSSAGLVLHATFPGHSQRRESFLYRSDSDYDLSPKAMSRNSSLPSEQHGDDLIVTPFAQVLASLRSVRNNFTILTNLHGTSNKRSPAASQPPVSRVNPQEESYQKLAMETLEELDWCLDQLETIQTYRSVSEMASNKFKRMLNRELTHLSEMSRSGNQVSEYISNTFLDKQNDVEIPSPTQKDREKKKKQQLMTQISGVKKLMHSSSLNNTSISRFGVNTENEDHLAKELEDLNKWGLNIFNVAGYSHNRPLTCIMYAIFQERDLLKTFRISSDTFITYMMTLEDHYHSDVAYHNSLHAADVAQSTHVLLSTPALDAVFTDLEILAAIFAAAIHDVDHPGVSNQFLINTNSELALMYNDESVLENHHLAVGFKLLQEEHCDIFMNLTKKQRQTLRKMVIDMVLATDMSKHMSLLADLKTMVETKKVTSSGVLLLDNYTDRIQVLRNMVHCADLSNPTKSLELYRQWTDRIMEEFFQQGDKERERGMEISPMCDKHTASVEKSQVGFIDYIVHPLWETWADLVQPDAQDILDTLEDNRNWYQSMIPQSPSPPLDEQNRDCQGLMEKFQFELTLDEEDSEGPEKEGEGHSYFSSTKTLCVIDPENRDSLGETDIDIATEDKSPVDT
# Sequence of Ubiquitin carboxyl-terminal hydrolase 1 (Homo sapiens) (O94782 whole entry, looked up): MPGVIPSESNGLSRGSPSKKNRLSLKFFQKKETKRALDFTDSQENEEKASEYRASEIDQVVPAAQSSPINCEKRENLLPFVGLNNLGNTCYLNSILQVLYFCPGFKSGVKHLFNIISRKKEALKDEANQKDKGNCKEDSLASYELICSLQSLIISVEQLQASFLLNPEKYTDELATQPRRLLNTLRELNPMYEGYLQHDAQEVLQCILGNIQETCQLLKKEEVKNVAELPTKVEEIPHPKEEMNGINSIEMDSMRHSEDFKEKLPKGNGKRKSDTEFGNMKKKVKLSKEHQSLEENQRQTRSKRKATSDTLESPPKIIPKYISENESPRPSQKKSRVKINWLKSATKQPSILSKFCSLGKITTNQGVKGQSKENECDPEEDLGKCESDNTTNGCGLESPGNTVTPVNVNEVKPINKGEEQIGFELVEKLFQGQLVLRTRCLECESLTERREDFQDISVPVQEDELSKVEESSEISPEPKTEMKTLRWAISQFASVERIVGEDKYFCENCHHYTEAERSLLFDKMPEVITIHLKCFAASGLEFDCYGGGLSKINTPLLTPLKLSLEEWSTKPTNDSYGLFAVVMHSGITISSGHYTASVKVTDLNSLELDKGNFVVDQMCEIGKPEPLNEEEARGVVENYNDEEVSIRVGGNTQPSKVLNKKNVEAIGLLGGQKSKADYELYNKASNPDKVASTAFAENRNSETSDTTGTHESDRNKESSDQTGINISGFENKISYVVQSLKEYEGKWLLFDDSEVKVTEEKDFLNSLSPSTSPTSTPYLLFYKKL
# Sequence of Lysosomal acid glucosylceramidase (Homo sapiens) (P04062 whole entry, looked up): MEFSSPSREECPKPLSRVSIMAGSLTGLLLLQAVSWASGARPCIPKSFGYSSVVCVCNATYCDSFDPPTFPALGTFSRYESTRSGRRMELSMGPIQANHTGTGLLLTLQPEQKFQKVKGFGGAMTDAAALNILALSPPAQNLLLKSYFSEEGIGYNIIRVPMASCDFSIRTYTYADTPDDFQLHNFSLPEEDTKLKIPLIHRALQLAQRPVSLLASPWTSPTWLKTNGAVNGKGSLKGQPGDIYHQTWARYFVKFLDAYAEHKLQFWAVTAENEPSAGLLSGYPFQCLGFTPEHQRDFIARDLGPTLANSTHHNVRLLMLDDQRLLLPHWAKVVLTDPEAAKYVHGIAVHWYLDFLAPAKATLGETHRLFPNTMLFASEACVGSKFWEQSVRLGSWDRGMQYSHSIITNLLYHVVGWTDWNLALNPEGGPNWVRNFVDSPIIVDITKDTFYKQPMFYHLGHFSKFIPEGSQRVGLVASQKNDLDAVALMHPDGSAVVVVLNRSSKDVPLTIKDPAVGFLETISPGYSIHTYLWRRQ
# Sequence of Glucocorticoid receptor (Homo sapiens) (P04150 whole entry, looked up, the tested form may be a part): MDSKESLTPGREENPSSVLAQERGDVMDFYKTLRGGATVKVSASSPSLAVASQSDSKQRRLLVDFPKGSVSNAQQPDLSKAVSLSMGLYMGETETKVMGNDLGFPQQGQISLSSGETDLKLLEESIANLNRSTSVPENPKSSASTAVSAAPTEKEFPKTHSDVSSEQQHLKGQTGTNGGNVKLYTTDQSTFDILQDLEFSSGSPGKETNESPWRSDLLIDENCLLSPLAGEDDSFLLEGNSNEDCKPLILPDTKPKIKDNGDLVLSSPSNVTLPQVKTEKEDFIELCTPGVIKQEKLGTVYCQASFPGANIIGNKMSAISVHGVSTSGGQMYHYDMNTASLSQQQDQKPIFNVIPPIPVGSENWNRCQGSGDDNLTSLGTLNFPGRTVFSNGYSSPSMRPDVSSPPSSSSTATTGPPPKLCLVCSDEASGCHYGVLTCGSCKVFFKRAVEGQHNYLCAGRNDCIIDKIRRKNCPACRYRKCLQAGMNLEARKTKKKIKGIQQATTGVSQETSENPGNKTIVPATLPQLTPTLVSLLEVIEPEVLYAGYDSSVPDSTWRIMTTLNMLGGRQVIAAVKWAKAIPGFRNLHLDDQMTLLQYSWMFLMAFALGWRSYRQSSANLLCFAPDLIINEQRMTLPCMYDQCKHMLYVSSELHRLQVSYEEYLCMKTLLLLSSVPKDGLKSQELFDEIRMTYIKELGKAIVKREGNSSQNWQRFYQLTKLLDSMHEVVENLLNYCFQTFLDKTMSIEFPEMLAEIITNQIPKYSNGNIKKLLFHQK
# Sequence of Cytochrome P450 1A2 (Homo sapiens) (P05177 whole entry, looked up): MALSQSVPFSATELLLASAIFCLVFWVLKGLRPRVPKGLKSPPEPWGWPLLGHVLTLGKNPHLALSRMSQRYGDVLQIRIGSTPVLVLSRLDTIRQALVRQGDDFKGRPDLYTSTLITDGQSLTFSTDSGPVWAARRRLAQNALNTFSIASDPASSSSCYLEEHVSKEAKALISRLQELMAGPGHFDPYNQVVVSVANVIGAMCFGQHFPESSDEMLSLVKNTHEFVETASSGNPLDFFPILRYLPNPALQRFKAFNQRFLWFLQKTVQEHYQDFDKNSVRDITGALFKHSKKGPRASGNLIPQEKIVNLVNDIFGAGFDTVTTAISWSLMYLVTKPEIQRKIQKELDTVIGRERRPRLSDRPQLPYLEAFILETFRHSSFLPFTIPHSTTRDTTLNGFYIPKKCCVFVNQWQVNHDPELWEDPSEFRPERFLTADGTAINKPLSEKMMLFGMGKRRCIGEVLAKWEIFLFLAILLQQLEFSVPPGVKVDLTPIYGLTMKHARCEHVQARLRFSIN
# Sequence of Cytochrome P450 3A4 (Homo sapiens) (P08684 whole entry, looked up): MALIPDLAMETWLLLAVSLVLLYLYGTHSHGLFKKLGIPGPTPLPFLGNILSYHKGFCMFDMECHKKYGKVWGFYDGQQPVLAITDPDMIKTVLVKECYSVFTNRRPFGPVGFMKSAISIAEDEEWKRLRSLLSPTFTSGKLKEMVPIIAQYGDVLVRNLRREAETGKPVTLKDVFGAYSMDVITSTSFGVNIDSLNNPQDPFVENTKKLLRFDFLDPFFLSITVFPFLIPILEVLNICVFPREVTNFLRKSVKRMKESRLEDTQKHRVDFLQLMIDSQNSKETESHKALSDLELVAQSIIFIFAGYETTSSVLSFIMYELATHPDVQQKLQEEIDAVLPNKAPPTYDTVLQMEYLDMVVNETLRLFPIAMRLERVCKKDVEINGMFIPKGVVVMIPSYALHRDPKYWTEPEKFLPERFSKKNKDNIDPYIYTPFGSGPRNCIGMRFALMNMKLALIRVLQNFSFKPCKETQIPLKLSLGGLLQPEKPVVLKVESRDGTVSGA
# Sequence of Luciferin 4-monooxygenase (Photinus pyralis) (P08659 whole entry, looked up): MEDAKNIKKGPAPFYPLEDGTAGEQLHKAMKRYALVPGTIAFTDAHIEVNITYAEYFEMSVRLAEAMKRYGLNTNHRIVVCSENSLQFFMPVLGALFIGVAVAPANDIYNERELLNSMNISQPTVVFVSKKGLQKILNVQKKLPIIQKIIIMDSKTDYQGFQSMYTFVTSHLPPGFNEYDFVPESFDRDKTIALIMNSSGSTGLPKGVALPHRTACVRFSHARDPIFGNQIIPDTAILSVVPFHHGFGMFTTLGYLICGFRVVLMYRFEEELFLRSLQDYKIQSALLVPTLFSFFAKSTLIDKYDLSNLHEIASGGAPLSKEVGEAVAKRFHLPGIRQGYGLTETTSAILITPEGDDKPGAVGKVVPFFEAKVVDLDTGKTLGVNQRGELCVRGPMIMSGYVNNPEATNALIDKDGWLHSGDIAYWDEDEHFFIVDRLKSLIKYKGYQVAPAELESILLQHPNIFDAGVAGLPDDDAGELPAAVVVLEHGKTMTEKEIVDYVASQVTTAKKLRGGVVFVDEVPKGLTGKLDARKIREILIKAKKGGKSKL
# Sequence of ATP-dependent 6-phosphofructokinase (Trypanosoma brucei brucei) (O15648 whole entry, looked up): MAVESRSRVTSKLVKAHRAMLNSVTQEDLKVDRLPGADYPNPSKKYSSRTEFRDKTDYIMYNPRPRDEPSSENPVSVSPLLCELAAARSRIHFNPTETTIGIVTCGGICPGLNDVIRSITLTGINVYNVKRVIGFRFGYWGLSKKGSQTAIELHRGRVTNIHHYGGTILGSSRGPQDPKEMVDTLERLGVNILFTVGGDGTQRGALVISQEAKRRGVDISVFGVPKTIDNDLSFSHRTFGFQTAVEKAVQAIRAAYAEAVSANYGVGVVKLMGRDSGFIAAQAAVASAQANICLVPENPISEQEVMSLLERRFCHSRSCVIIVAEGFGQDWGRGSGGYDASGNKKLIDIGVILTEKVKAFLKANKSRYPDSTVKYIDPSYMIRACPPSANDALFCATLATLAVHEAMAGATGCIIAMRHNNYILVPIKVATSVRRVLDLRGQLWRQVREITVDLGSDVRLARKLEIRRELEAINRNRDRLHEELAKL
smiles,measurement,setting,value
c1ccc(N2CCC3(CCNCC3)CC2)cc1,Potency,[1],> 11.4 µM (inactive)
same,outcome,[2],inactive
same,Potency,[3],inactive
same,"activity change, negative = inhibition",[4],-12.2% (inactive)
same,outcome,[5],inactive
same,Potency,[6],> 46 µM (inactive)
same,Potency,[7],inactive
same,"activity change, negative = inhibition",[8]; at 57.5 µM (top of the series),-3.07% (inactive)
same,max response,[8]; [20],-7.04%
same,max response,[8]; [21],-8.78%
C=CCc1ccc2c(c1)OCO2,outcome,[9],inactive
same,Potency,[10],inactive
same,"activity change, negative = inhibition",[8]; at 57.5 µM (top of the series),12.7% (inactive)
same,max response,[8]; [20],13.6%
same,max response,[8]; [21],31.4%
same,Potency,[11],inactive
CCc1cccc(CC)c1N(COC)C(=O)CCl,Potency,[12],inactive
same,"activity change, negative = inhibition",[8]; at 57.5 µM (top of the series),1.98% (inactive)
same,max response,[8]; [20],-0.808%
same,max response,[8]; [21],0.291%
same,Potency,[11],inactive
c1cc(CN2CC3(CCNCC3)C2)ccn1,Potency,[1],> 11.4 µM (inactive)
same,outcome,[2],inactive
same,Potency,[3],inactive
same,outcome,[5],inactive
same,Potency,[6],> 46 µM (inactive)
same,outcome,[9],inactive
same,Potency,[7],inactive
same,"activity change, negative = inhibition",[8]; at 57.5 µM (top of the series),2.64% (inactive)
same,max response,[8]; [20],6.79%
same,max response,[8]; [21],9.29%
CC(C)C[C@H]1C(=O)N2CCCC2[C@]2(O)O[C@](NC(=O)[C@@H]3C=C4c5cccc6[nH]c(Br)c(c56)C[C@H]4N(C)C3)(C(C)C)C(=O)N12 (some centres not stated),"activity change, negative = inhibition",[8]; at 57.5 µM (top of the series),-0.407% (inactive)
same,max response,[8]; [20],-32%
same,max response,[8]; [21],-33.2%
CN1CC[C@@]2(CCCN(C(=O)c3ccco3)C2)C1,Potency,[1],> 11.4 µM (inactive)
same,outcome,[2],inactive
same,Potency,[3],inactive
same,"activity change, negative = inhibition",[4],-15.5% (inactive)
same,outcome,[5],inactive
same,Potency,[6],> 46 µM (inactive)
same,Potency,[10],inactive
same,"activity change, negative = inhibition",[8]; at 57.5 µM (top of the series),5.37% (inactive)
same,max response,[8]; [20],10.7%
same,max response,[8]; [21],19.3%
ClC(Cl)=C(c1ccc(Cl)cc1)c1ccc(Cl)cc1,Potency,[12],inactive and 7.94 µM (active)
same,Potency,[10],inactive
same,"activity change, negative = inhibition",[8]; at 57.5 µM (top of the series),9.37% (inactive)
same,max response,[8]; [20],14.6%
same,max response,[8]; [21],26.1%
same,Potency,[11],inactive
COCC(=O)N1CCC2(CCCN(Cc3ccncc3)C2)CC1,Potency,[1],> 11.4 µM (inactive)
same,outcome,[2],inactive
same,Potency,[3],inactive
same,outcome,[5],inactive
same,Potency,[6],> 46 µM (inactive)
same,outcome,[9],inactive
same,Potency,[7],inactive
same,Potency,[10],inactive
same,"activity change, negative = inhibition",[8]; at 57.5 µM (top of the series),5.89% (inactive)
same,max response,[8]; [20],12.2%
same,max response,[8]; [21],21.3%
C/C=C/c1ccc2c(c1)OCO2,outcome,[9],inactive
same,Potency,[10],inactive
same,"activity change, negative = inhibition",[8]; at 57.5 µM (top of the series),7.07% (inactive)
same,max response,[8]; [20],10.4%
same,max response,[8]; [21],20.9%
same,Potency,[11],inactive
C[N+]1([O-])[C@@H]2CC(OC(=O)[C@@H](CO)c3ccccc3)C[C@@H]1[C@H]1O[C@H]12 (some centres not stated),Potency,[1],> 11.4 µM (inactive)
same,outcome,[2],inactive
same,Potency,[3],inactive
same,outcome,[5],inactive
same,Potency,[13],> 20.6 µM (inactive) and > 46 µM (inactive)
same,Potency,[6],> 20.6 µM (inactive) and > 9.22 µM (inactive)
same,outcome,[9],inactive
same,"activity change, negative = inhibition",[8]; at 25.7 µM (top of the series),0.148% (inactive)
same,max response,[8]; [20],26%
same,max response,[8]; [21],27.4%
same,Potency,[14],inactive
same,Potency,[11],inactive
same,Potency,[15],inactive
same,"activity, negative = inhibition","[16]; at 12.8 µM (top of the series), parasite line A",-0.201% (inactive)
same,"activity, negative = inhibition","[16]; at 12.8 µM (top of the series), parasite line B",-5.73% (inactive)
same,"activity, negative = inhibition","[16]; at 28.7 µM (top of the series), parasite line A",13.1% (inactive)
same,"activity, negative = inhibition","[16]; at 28.7 µM (top of the series), parasite line B",10.8% (inactive)
same,Potency,[17],inactive
same,Potency,[18],inactive
same,Potency,[19],inactive
